From the supplement of paper PMC7866885, “A novel bicyclic 2,4-diaminopyrimidine inhibitor of Streptococcus suis dihydrofolate reductase” (PeerJ, 2021)
± gives the standard deviation.

tested on: Streptococcus suis HE06; experiment: percent growth relative to DMSO control; higher = less growth inhibition; settings: 10 µM; incubation time 18 h
Experimental: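 CLSI broth microdilution: 5x10^4 CFU of Streptococcus suis (strain P1/7 or HE06) incubated with 10 µM Pathogen Box compound in cation-adjusted Mueller Hinton broth, 37 °C, 5% CO2, 18 h. Growth read as OD600 and expressed as percent of the DMSO-treated control (100%); mean ± SD of three independent experiments.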

Compound | percent growth [%]
CCN(CC)CCCCCCNc1cc(OC)cc2c(C)ccnc12 | 81.6 ± 14
COc1ccc(OC(C)C(=O)Nc2ccc(Cl)cc2C)cc1 (stereo not drawn) | 107 ± 13
Clc1cccc(CO[C@H]2CCc3ccccc3[C@@H]2n2ccnn2)c1 | 97.4 ± 3.9
NCCN(C(=O)c1ccc(Cl)cc1Cl)c1ccc(OCc2ccc(Cl)cc2)cc1 | 68.3 ± 61
COc1ccc2nc(C)cc(OCC(=O)Nc3ccccc3OC)c2c1 | 89.9 ± 9.3
CC(=O)Nc1ccc(NC(=O)c2cc(-c3cc(Cl)ccc3O)[nH]n2)cc1 | 96.5 ± 11
Cc1ccc(S(=O)(=O)N2CCN(C(=O)c3cc(-c4ccccc4)[nH]n3)CC2)cc1 | 118 ± 39
CCc1nc2ccccc2n1CC(O)COc1cc(C)ccc1Cl (stereo not drawn) | 65.7 ± 22
Cc1ccc(NC(=O)CC2COc3ccccc3O2)cc1Cl (stereo not drawn) | 96.4 ± 1.4
Brc1cncc(-c2cc(NCCCn3ccnc3)nc(-c3ccccc3)n2)c1 | 46.7 ± 37
COc1ccc(OC)c(NCc2ccc3nc(N)nc(N)c3c2Cl)c1 | 4.05 ± 6.3
O=C(CCC1CCCCC1)Nc1cccc(-c2nnc(-c3ccco3)o2)c1 | 93.8 ± 3.7
COc1ccc(Cn2cnc3c(-c4ccco4)nc(Cl)nc32)cc1 | 88.5 ± 13
CC(C)(C)OC(=O)N1CCC(Cn2nc(-c3cnc4ccccc4c3)c3c(N)ncnc32)CC1 | 88.2 ± 27
COCC(C)NC(=O)CSc1ncnc2sc(-c3ccccc3)cc12 (stereo not drawn) | 95.4 ± 33
O=C(Nc1nnc(-c2ccc(Cl)s2)o1)c1ccc(Cl)s1 | 1.06 ± 1.1
Cn1ccnc1CNCCS(=O)(=O)c1cccc(Nc2ccc(-c3cccc(F)c3)cn2)c1 | 91.4 ± 14
Cc1cc(Cl)c(S(=O)(=O)N2CCCC2)cc1OCC(=O)NC1CCCCC1 | 87.7 ± 22
OCCc1ccc(Nc2nccc(-c3nnc4ccccn34)n2)cc1 | 92.9 ± 6.6

Compound | percent growth [%]
COc1ccc(-c2nn(C(C)C)c3ncnc(N)c23)cc1OC | 112 ± 26
COc1cccc(OCC(=O)c2ccc(Br)cc2)c1 | 57.7 ± 50
CN1CCCN(C(c2ccccc2)c2ccc(Cl)cc2)CC1 (stereo not drawn) | 91.9 ± 4.1
COc1cccn2c(C(=O)N3CCCCC3)c(C(F)(F)F)nc12 | 111 ± 22
Nc1ncnc2c1ncn2C[C@@H](O)[C@@H](O)C(=O)O | 75.9 ± 17
O=C(Nc1ccc(N2CCNCC2)cc1)c1ccn2ncc(-c3cccc(Cl)c3)c2n1 | 98.9 ± 27
Cc1nn2c(=O)c3c([nH]c2c1-c1ccc(Cl)cc1)CCCC3 | 0.386 ± 8.7
O=C(Nc1nnc(S)s1)c1cc(Br)ccc1Cl | 107 ± 10
CC(C)c1ncc(-c2ccncc2)c([C@H]2CC[C@H](CNC(=O)c3cccnc3)CC2)n1 | 82.4 ± 8.9
COc1ccc(-c2cnc3ccc(N4CCCC4)nn23)cc1OC | 48.8 ± 40
COc1cc(C2=NCCN2)ccc1-n1cc(-c2cccc(C3=NCCN3)c2)nn1 | 99.7 ± 40
O=C(Nc1nc(-c2ccccn2)cs1)C1CC1c1ccccc1F (stereo not drawn) | -0.0889 ± 1.4
COc1ccc2nccc(NC(=O)C3CCN(CCc4ccc(Cl)cc4)CC3)c2n1 | 74.3 ± 59
CN(C)c1cc(NC(=O)Nc2ccccc2)c2ccccc2n1 | 105 ± 8.6
Cc1noc(C)c1C(=O)N1CCCC(c2[nH]c3c(C)cccc3c2-c2ccncc2)C1 (stereo not drawn) | 90.2 ± 6.2
Nc1ncc(Br)cc1-c1nc2cc(Cl)cnc2[nH]1 | 92.2 ± 8.1
c1ccc(-c2[nH]c3ccccc3c2C(c2ccccn2)N2CCCC2)cc1 (stereo not drawn) | 88.5 ± 4.3
CC(C)=CCC/C(C)=C\CNCCNC1C2CC3CC(C2)CC1C3 (stereo not drawn) | 0.0687 ± 0.12
CCOc1ccc2cc(-c3nn(CC4CCN(C)CC4)c4ncnc(N)c34)ccc2c1 | 97 ± 13
